# Rows were chosen to be rich in hits. Some 2.8% of all compounds tested hit in one or more screens of this group.
# POLI inh = inhibitors of human DNA polymerase iota. Potency, µM (top dose mostly 115 µM), for inactives: at the top dose activity, negative = inhibition, most hits filed as inhibitors. Q9UNA4. 1% of 390,000 active. Pol iota fluorescent replication assay, 10 min; further: potency means the concentration at half of the fitted maximal effect
#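 Pol iota at 10 nM preincubated 15 min with compounds at room temperature; reaction started with fluorescent substrate, 50 nM final. Fluorescence read kinetically at 0 and 10 min; buffer-only wells as negative control.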
# POLH inh = DNA polymerase eta (human) inhibition | Q9Y253 | recombinant Pol eta, fluorescent DNA replication assay | Potency, µM (doses to about 114 µM), for the others: at the highest dose activity change, negative = inhibition, hits mostly inhibitors | 1.2% of 390,000 active | AID 588591; further: potency means the concentration at half of the fitted maximal effect; on the % scale 0 is the no-effect control and ±100 the full control effect
#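 Fluorescent replication assay: 50 nM final substrate added after a 15 min room-temperature compound preincubation with 10 nM enzyme. Signal taken at 0 min and again at 10 min.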
# WRN helicase inh = WRN helicase (human) inhibition; Q14191; WRN helicase unwinding, fluorescent forked duplex, kinetic; Potency, µM (top dose mostly 114 µM), for the others: at the top dose activity change, negative = inhibition, usual class: inhibitors; 0.46% of 360,000 active; AID 651768; further: potency means the concentration at half of the fitted maximal effect; on the % scale 0 is the no-effect control and ±100 the full control effect; nearly all actives have a fitted effect of over 55% in size
#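 Kinetic red-fluorescence monitoring (525/598 nm) tracks WRN helicase activity after 100 nM fluorophore-quencher forked duplex and 2 mM ATP are added to 20 nM enzyme pretreated 15 min at room temperature with compound.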
# POLK inh = inhibitors of human DNA polymerase kappa. Q9UBT6. 0.53% of 400,000 active. purified Pol kappa, fluorescent DNA synthesis assay, 10 min. AID 588579. Potency, µM (highest dose often 107 µM), for the others: at the top dose activity, negative = inhibition, usual class: inhibitors; further: potency means the concentration at half of the fitted maximal effect; on the % scale 0 is the no-effect control and ±100 the full control effect
#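 Activity was followed as the change in fluorescence between reads at 0 and 10 min after starting the reaction with 50 nM substrate. Beforehand, 10 nM polymerase had been preincubated with compound for 15 min at room temperature.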
# PI5P4Ka inh = blocks human PI5P4K alpha kinase activity. P48426. PI5P4Kalpha enzyme, ADP-Glo luminescence, 60 min; stronger effect = lower value. max response, %. 1.2% of 330,000 active. AID 652105; active means max response of -50% or lower; inconclusive means between -30% and -50%; inactive means -30% or higher; further: value at the top dose of about 77 µM; on the % scale 0 is the no-effect control and ±100 the full control effect
# Target sequence (P48426 whole entry, looked up): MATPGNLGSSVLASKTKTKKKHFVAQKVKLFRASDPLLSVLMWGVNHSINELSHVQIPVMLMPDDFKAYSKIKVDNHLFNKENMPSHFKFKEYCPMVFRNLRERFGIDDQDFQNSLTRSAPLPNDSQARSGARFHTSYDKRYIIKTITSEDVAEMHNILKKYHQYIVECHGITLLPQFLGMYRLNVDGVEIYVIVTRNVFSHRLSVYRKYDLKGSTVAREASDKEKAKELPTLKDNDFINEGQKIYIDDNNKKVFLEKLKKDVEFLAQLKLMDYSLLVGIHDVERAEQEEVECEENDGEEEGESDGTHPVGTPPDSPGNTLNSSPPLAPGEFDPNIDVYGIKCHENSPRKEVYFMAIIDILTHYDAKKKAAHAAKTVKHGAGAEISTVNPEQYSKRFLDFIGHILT
#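 PI5P4Kalpha ADP-Glo assay; 5 microM ATP final; 60 min RT reaction; HEPES pH 7.4/EGTA/CHAPS, 5% DMSO; controls lacking substrate or enzyme; luminescent end-point.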
# Pol beta inh = DNA polymerase beta (human) inhibition. Pol beta primer extension/strand displacement, fluorescence kinetic. 1.3% of 340,000 active. P06746. AID 485314. Potency, µM (series often up to 114 µM), for the others: at the top dose activity change, negative = inhibition, hits mostly inhibitors; further: potency means the concentration at half of the fitted maximal effect; on the % scale 0 is the no-effect control and ±100 the full control effect
#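 Pol beta (10 nM) and compounds were preincubated 15 min at room temperature, then 50 nM substrate (final) started primer extension/strand displacement. Reads were taken at 0 and 10 min; concentration-response data were fitted to a four-parameter Hill equation.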
# Numbers without * were called inactive; ? = inconclusive; nt = no result shown; ! = not confirmed by another sample; [ ] = dose if it differs, or a comment. Unless noted, the call rests on the fitted dose curve; in most records, active means well fitted curve in the direction sought with a large enough effect; inconclusive means small, poorly fitted or top-dose-only effect, or another doubt; inactive means no such curve, though single readings can be large; an effect the other way counts as inactive or inconclusive.
SMILES,POLI inh,POLH inh,WRN helicase inh,POLK inh,PI5P4Ka inh,Pol beta inh
CCOc1ccccc1NC(=O)C(C)N(c1ccccc1)S(C)(=O)=O (stereo unspecified),-16%,-6%,nt,4%,nt,-5%
CCCCOc1ccc(-c2c(C(=O)Nc3ccccc3)c(C)[nH]c(=S)c2C#N)cc1,19%,-8%,-15%,-12%,-53*,0%
CC1CCN(C(=O)CSc2ccc(-c3cccnc3)nn2)CC1,30%,8%,-26%,-4%,-7,31%
O=S1(=O)C=C[C@@H](CO)N1Cc1ccc(Br)cc1,nt,nt,0%,nt,-1,nt
OC(Br)C(O)C(O)N1CCCc2ccccc21 (stereo unspecified),43%,nt,nt,-5%,nt,nt
COC(=O)c1ccccc1C(=O)N(c1ccccc1)c1ccccc1,149%,-13%,-4%,2%,2,nt
Cc1nn(C)c(C)c1/C=C1/SC(=S)NC1=O,14%,-8%,-2%,-2%,-78*,-2%
CC(NC(=O)OC(C)(C)C)C(=O)Oc1cc2oc(=O)cc(-c3ccccc3)c2cc1Cl (stereo unspecified),-8%,0%,-8%,-4%,-69*,-21%
O=C(OCc1ccccc1)N1Cc2ccnnc2CC1c1ccccc1Br (stereo unspecified),nt,nt,-1%,nt,-7,nt
CCOC(=O)N1CCc2c(sc3[nH]c(=S)[nH]c(=S)c23)C1,20%,-9%,-21%,-3%,-67*,-20%
COc1ccc(N=C2NC(=O)/C(=C/c3ccc(O)c(OC)c3)S2)cc1,?,?,?,-29%,-62*,40µM*
O=C(CSc1nnc(CNC(=O)c2c(F)cccc2F)o1)NCc1ccco1,?,?,?,-29%,?,25µM*
CCOc1cc(/C=C(\C(=O)O)c2ccc(S(=O)(=O)N3CCCC3)s2)ccc1OC,7%,-1%,2%,0%,0,nt
CCOC(=O)c1c(C)[nH]c(C)c1S(=O)(=O)N(C)CC(=O)N1CCN(c2cccc(C)c2C)CC1,2%,-18%,nt,0%,nt,0%
O=C(Nc1ccc(Cl)cc1C(=O)c1ccccn1)c1ccccc1,nt,-5%,-4%,nt,0,nt
O=C(O)c1cccc(NC2=C(n3nnc4ccccc43)C(=O)c3ccccc3C2=O)c1,?,-26%,1%,-1%,0,10%
COc1cc(C2C(C#N)=C(N)Oc3n[nH]c(C)c32)cc2c1OCO2 (stereo unspecified),?,16µM*,-15%[57.1 µM],?,-19,?
CCCNC(=O)c1ccc(-c2nc3ccccc3s2)s1,?,?,-16%,-10%,-11,16µM*
COc1ccc(NC(=O)c2cc3cccc(OC)c3oc2=Nc2ccc(C(=O)O)cc2)cc1OC,-8%,14µM*,-5%,-37%,0,?
CCOc1ccc(C(=O)C2CCN(CC(=O)Nc3nccs3)CC2)cc1,31%,-10%,7%,-2%,1,-3%
CC(NCC(=O)Nc1ccccc1C(=O)NC1CC1)c1ccc(S(C)(=O)=O)cc1 (stereo unspecified),-5%,-6%,0%,-8%,9,nt
Cc1ccc(S(=O)(=O)NNC(=O)C(=O)NNS(=O)(=O)c2ccc(C)cc2)cc1,0%,-8%,0%,-3%,6,?
O=C(Cn1c(=O)n(-c2ccc(F)c(Cl)c2)c(=O)c2sc3ccccc3c21)NC1CCCCC1,65%,-15%,nt,4%,nt,22%

# From PubChem BioAssay
